According to PubChem BioAssay (NCI):
This is part of a sample that, as a whole, favours compounds with a hit. Of some 83,000 tested, about 20% had one in any assay.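 96-well plates, one dose, 48 hours. Percent growth reported; active if below 10.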 Values without a mark were called inactive. Calls of active or inactive are those of the source.

tested on: HT29 colon; assay: NCI-60 one-dose screen, 48 h (100 = growth as untreated, 0 = no growth, -100 = all killed); conditions: 10 µM
Method: Growth inhibition of the HT29 human tumor cell line is measured as a screen for anti-cancer activity. Cells are grown in 96 well plates and exposed to the test compound for 48 hours. Compounds are tested at a single concentration, which is 10^-5 M for most compounds. The reported endpoint is percent growth (GI% or GIPRCNT), where numbers from 0 - 100% represent growth inhibition, and numbers from -100% - 0 represent cell death. For example, a value of 40 represents 60% growth inhibition. A value of 0 means no net growth occurred over the course of the experiment. A value of -40 indicates 40% of cells at the beginning of the experiment died by the end of the experiment. A value of -100 means all cells are dead at the end of the experiment.
NCI-60 Human Tumor Cell Lines Screen was performed using the standard one-dose NCI protocol, which is described in more detail at https://dtp.cancer.gov/discovery_development/nci-60/default.htm.
Compounds with GIPRCNT values below 10 were considered active. Activity score was based on GIPRCNT using the following formula: […]
Score is 0 for GIPRCNT values of 100 or above, 50 for GIPRCNT values of 0, and 100 for GIPRCNT values of -100.

Compound | growth
CNC(=S)Sc1ccc([N+](=O)[O-])cc1[N+](=O)[O-] | 4.84% (active)
O=S(=O)(NC1c2ccccc2Oc2ccccc21)c1cc(Cl)ccc1Cl | 91.4%
COc1ccc(Cn2cc3c(c2-c2ccccc2)CC(C)(C)c2cnoc2-3)cc1 | 12.5%
N#Cc1c(-c2ccccc2)nc(SCC(=O)N2CCOCC2)[nH]c1=O | 106%
C[C@@H]1C(=O)N(C[C@H](Cc2ccccc2)NC(=O)OCc2ccccc2)[C@]1(Cc1ccccc1)C(=O)OCc1ccccc1 | 43.7%
CCNC(=S)NN | 56.2%
COc1ccc(CSc2nc3cc(OC)c(OC)cc3c(=O)n2-c2ccc(OC)cc2OC)cc1 | 88%
S=c1c2ncccc2c(-c2ccccn2)nn1Cc1ccccn1 | 93.7%
O=C1CC[C@@H](C(=O)N[C@H]2CSSC[C@@H](C(=O)N/C=C/c3ccc(O)cc3)NC(=O)[C@H](Cc3ccccc3)NC(=O)[C@@H]3CCCN3C(=O)[C@@H]3CCCN3C2=O)N1 | 99.8%
Oc1ccc(Cn2cc3c(c2-c2ccccc2)CCc2cnoc2-3)cc1 | 94%
CCc1c(C(=O)NCc2c(O)ccc3cccc(O)c23)[nH]c(C)c1C(C)=O | 58.2%
COc1ccc(Cn2cc3c(c2-c2cc(OC)c(OC)c(OC)c2)CCc2cnoc2-3)cc1N | 8.78% (active)
CN1/C(=C\C(I)C(I)C2=[N+](C)c3ccccc3C2(C)C)C(C)(C)c2ccccc21 (stereo not given) | 4.84% (active)
COC(=O)[C@]12CC[C@@H](C)[C@H](C)[C@@H]1C1=CC[C@@H]3[C@@]4(C)C/C(=N\O)[C@H](O)[C@@]5(C)COC(=C45)C[C@@]3(C)[C@]1(C)CC2 | -92.9% (active)
FC(F)(F)c1ccc(-c2cnc(Cl)nc2NC2CCCCCC2)cc1 | 19.1%
COCCOC(=O)NC(=O)Nc1ccc(C(=O)c2ccc(Cl)cc2)cc1 | 11.9%
CCOC(=O)Nc1ccc2c(c1)C(=O)N(CCOC)c1ccccc1O2 | 8.18% (active)
Cc1ccc([P+](Cc2ccc([N+](=O)[O-])cc2)(c2ccc(C)cc2)c2ccc(C)cc2)cc1 | 23.1%
COc1ccc(-c2[nH]ncc2/C=C/c2cc(C(F)(F)F)[nH]c(=O)n2)cc1 | 99.1%
N=C(N)c1ccc(-c2ccc(-c3cccs3)s2)nc1 | -20.1% (active)

Compound | growth
CC(=O)OC1Oc2ccccc2-c2oc(=O)c(-c3cc(=O)oc4cc(O)ccc34)cc21 (stereo not given) | 86.9%
COc1cc(/C=C/C(=O)c2cc(-c3ccccc3)ccc2O)cc(OC)c1OC | 82.4%
CCCCCCCCCCCCCCCC(=O)N1CCN(C)CC1 | 51.1%
COc1ccccc1NC1=C(N2CCCCC2)C(=O)c2ccccc2C1=O | 70.6%
c1ccc(C2CCCCC2)c(OCCCCCN2CCNCC2)c1 | 3.84% (active)
COc1ccc(-c2cc(=O)n(-c3nc4ccccc4[nH]3)[nH]2)cc1OC | 109%
NC(=O)C1CCCN(Cc2c[nH]c3ccccc23)C1 (stereo not given) | 95.6%
O=C(OCc1ncc(-c2ccc(C(F)(F)F)cc2)c(NC2CCCCCC2)n1)c1c(F)c(F)c(F)c(F)c1F | 43.1%
Cc1ccc(C2C=C(c3ccc(Cl)cc3)N=C3SC=CN32)c(Br)c1 (stereo not given) | 67.9%
CCOCC[P+](c1ccccc1)(c1ccccc1)c1ccccc1 | 34.2%
O=C1NN(c2ccccc2)C(c2cccnc2)=N/C1=C\c1cccnc1 | 97.2%
COc1cc([C@@H]2c3cc4c(cc3[C@H](SC(=N)N)[C@H]3COC(=O)[C@H]23)OCO4)cc(OC)c1OC | 8.38% (active)
CCN1CCN(c2nc(NNC(=O)c3cccc(OC)c3)nc(N3CCN(C(c4ccccc4)c4ccccc4)CC3)n2)CC1 | 9.36% (active)
O=c1oc2c3ccc4cnccc4c3[nH]c2c2ccccc12 | -19.7% (active)
Nc1c(CNCc2nnn(Cc3ccccc3)c2N)nnn1Cc1ccccc1 | 105%
COc1ccc(/C(=C/c2cc(OC)c(OC)cc2[N+](=O)[O-])C(=O)O)cc1 | 109%
O=C(Nc1cccc([N+](=O)[O-])c1)NN1CCCCCC1 | 107%
CCOc1ccc(-n2cc(-c3ccc(N(C)C)cc3)[n+]3c2CCCCC3)cc1 | 9.2% (active)
Cc1ccc2oc(=O)cc(/C(=C3/C=CC=N3)c3ccc[nH]3)c2c1 | -36.6% (active)
Cn1c([N+](=O)[O-])cnc1C=C1C(=O)c2ccccc2C1=O | 56.1%
